The values that follow come from PubChem BioAssay (NCI).

This is part of a sample that, as a whole, favours compounds with a hit. Of some 83,000 tested, about 20% had one in any assay.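 48-hour exposure, single concentration, 96-well plates; percent growth endpoint where 0 means no net growth. Active: below 10.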 A number with no mark means an inactive call. The source made the active and inactive calls.

This assay concerns MDA-MB-468 breast. Put plainly: NCI-60 one-dose screen, 48 h (100 = growth as untreated, 0 = no growth, -100 = all killed). To be noted: 10 µM unless noted.
On to `COc1ccc(-c2cc(-c3cccc4ccccc34)n3c(n2)nc2ccccc23)cc1`, for which the growth is 52.4%.
As to `O=C(/C=C/c1sc(Cl)nc1Cl)c1ccc(Br)cc1`, the growth was 63.2%.
With `N#Cc1c(N)nc2c(nnn2-c2cccc(C(F)(F)F)c2)c1N`, the growth was 76.4%.
The value for `CC(C)C(=O)Cc1cnccn1` was 119%.
For the molecule `Fc1ccc(C2CC(c3cccc(Nc4ccncc4)c3)=NN2c2ccc(Cl)cc2)cc1` (stereo unspecified), the growth is 63.6%.
Regarding `CC(=O)c1cc(Br)ccc1O`, the growth was 103%.
The value for `C=CCn1c(C)nc2ccc(Nc3nc(Nc4ccc5nc(C)n(CC=C)c5c4)c4ccccc4n3)cc21` was -92.8% (active); that for `O=c1oc2ccc(Cl)cc2c(=O)n1-c1ccc(I)cc1F` was 1.73% (active).
Under `Cc1cc(Cl)c2c(Cl)ccc(Cl)c2n1` stands 105%; under `C/C=C/C1=CN2C(=O)c3cc(OC4OC(C)C(NC)C(C)(O)C4O)c(C)cc3N=C[C@@H]2C1` (stereo partly specified), -52.9% (active).
For `FC(F)(F)c1cccc(CNC2CCN(CCc3ccccc3)CC2)c1`, the growth was 87.2%.
The value for `C=CCNCCN1C(=O)c2ccc3c4c(ccc(c24)C1=O)C(=O)N(CCNCC=C)C3=O` was -89.1% (active); that for `COc1ccc(/C=C(\C#N)c2cc3ccccc3n2C)cc1` was 27.6%.
`c1c(-c2cc(C3CC3)[nH]n2)n[nH]c1C1CC1`: the growth is 95.4%.
The value for `c1ccc(N2N=C(c3cccc(Nc4ccncc4)c3)CC2c2ccc3c(c2)OCO3)cc1` (stereo unspecified) was 15.1%; that for `COc1cc(OC)c(/C=C/c2cc[n+](C)c3ccccc23)c(OC)c1` was -20.6% (active).
